# Whole data set: some 4,100 sequences, median “relative CpG methylation activity (normalised to average over all NNNCGNNN flanks)” near 0.94, cut for the highest 2% near 1.9. This is one part of a sample in which the highest values are shown more often than they occur.
# Target: DNMT3B catalytic domain (mouse) (UniProt O88509)
# Assay: relative CpG methylation activity (normalised to average over all NNNCGNNN flanks) (relative (1 = mean)); higher = more methylation of the central CpG
# Details: system: in vitro, murine catalytic domain; CpG state: hemimethylated substrate pool; residues: 558-859
# Experimental: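 Deep enzymology: a pool of dsDNA substrates with a central CpG flanked by 10 random nucleotides on each side was methylated by the murine DNMT3A or DNMT3B catalytic domain (0.8 mM SAM, 37 °C, 60 min). Methylation was then read out by hairpin ligation, bisulfite conversion and NGS. Values are the average methylation of each NNNCGNNN context (±3 flanks; the outer flanks are random and averaged over), normalised to the overall mean, so 1 = average activity.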
# Sequence of DNMT3B catalytic domain (mouse) (O88509 558-859): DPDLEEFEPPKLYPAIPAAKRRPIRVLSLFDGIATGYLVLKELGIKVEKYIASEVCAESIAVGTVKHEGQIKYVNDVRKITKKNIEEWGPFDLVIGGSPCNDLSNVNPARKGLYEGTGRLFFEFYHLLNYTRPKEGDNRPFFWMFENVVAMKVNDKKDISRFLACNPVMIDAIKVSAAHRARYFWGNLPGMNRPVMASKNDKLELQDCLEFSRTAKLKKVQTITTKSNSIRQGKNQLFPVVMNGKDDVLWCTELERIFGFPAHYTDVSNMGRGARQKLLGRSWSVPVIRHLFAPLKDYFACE
row,Sequence,relative CpG methylation activity
1,TTACGGCT,1.98
2,ACGCGATT,1.09
3,TTACGAGC,2.09
4,GACCGTTT,0.177
5,ATGCGGAC,0.76
6,AGCCGAAA,0.798
7,GTACGGAC,1.51
8,TTCCGGGC,1.7
9,CAACGCGA,0.965
10,TTCCGGTA,1.33
11,CTACGGTA,1.81
12,GATCGATC,1.48
13,ATCCGAAC,1.63
14,CAGCGACA,0.777
15,CCCCGGCG,1.95
16,ATACGGGT,1.73
17,CACCGCGT,0.402
18,CCCCGAGC,1.93
19,CTACGGCG,2.04
20,ACACGGCC,1.94
21,ACGCGTGA,0.523
22,GCGCGCCA,0.631
23,TTCCGGCG,2.04
24,ACGCGTTC,0.658
25,CTCCGAGC,2.06

row,Sequence,relative CpG methylation activity
1,CAACGATC,1.94
2,TATCGGAT,1.18
3,GTGCGGGT,1.3
4,TTACGATT,2.01
5,ATCCGAGC,1.68
6,GCTCGTCA,0.561
7,GGCCGCGC,0.361
8,CTACGCTA,1.47
9,ATACGAGC,1.87
10,GAGCGTAT,0.648
11,TCACGACC,1.17
12,CTACGAAG,1.6
13,GAACGGCA,1.84
14,GTTCGGCA,1.88
15,CAACGATG,1.43
16,TTCCGAAT,1.58
17,ATCCGAGA,1.4
18,ACGCGTAG,0.632
19,GTTCGGGT,1.37
20,CAACGGGG,1.39
21,AAACGTTA,0.806
22,TTACGCCG,1.59
23,TTCCGGCC,1.67
24,CGGCGAAG,0.694
25,ACACGGGC,1.54

row,Sequence,relative CpG methylation activity
1,CATCGCGG,0.514
2,TTTCGATC,1.95
3,TTACGGGC,2.03
4,TTACGATC,2.01
5,TGCCGGGG,0.469
6,TTCCGGTT,2.2
7,CCTCGCCA,1.05
8,CAACGGGA,1.82
9,TGACGAGT,1.21
10,CATCGAAC,1.6
11,CTACGGTT,1.76
12,CTACGGCT,2.28
13,CAGCGCTG,0.635
14,CGCCGTAC,0.561
15,CTCCGGCA,1.88
16,TTGCGGCC,1.43
17,TTCCGATG,1.47
18,TATCGGCG,1.79
19,AGTCGTCA,0.379
20,ATACGGCC,2.01
21,GTACGCCT,1.73
22,TGACGCCT,1.11
23,CCTCGGCC,1.66
24,TCTCGGTT,0.917
25,CCTCGAGT,1.5

row,Sequence,relative CpG methylation activity
1,ATACGATG,1.63
2,ATCCGGCC,1.48
3,AGTCGGGT,1.16
4,AAACGGCA,1.91
5,CTACGATC,1.92
6,TACCGGCC,1.52
7,CTTCGAGG,1.65
8,CTACGAGT,1.96
9,ACACGATC,1.75
10,CCCCGAGG,1.5
11,CACCGGGT,1.06
12,AGTCGGCC,1.69
13,AGTCGTGG,0.341
14,TATCGCAG,0.473
15,ATACGATT,1.74
16,CCTCGGAC,1.14
17,TTTCGGGA,1.79
18,CATCGGCA,1.83
19,TTACGAGG,1.8
20,TACCGCTA,0.483
21,TATCGGAA,0.708
22,GATCGAAC,1.16
23,GTACGATT,1.75
24,TAGCGCCT,0.72
25,ACACGGCA,1.89

row,Sequence,relative CpG methylation activity
1,CAACGAGC,1.74
2,ATTCGGGC,1.72
3,TTTCGGCT,2.04
4,AATCGGCA,1.74
5,TTGCGGCT,1.95
6,ATACGGCT,1.89
7,TTACGTCT,1.64
8,TCCCGGCT,1.95
9,CCCCGGCT,2.05
10,CTACGGCA,2.23
11,CTACGCTC,1.91
12,GTACGATC,1.73
13,CTCCGGTC,1.8
14,CTGCGGAA,0.922
15,CTGCGTCA,0.944
16,TCTCGAGA,1.96
17,CGTCGATA,1.84
18,GATCGTTG,0.455
19,TCTCGAGC,1.53
20,CTTCGGCT,1.9
21,GTACGGAG,1.39
22,CAACGAGT,1.47
23,CCTCGGTT,1.13
24,ACTCGGCC,1.62
25,AGTCGGAT,0.542

row,Sequence,relative CpG methylation activity
1,TTACGAGA,1.84
2,CTACGAAC,1.91
3,TCTCGAGT,1.45
4,TTCCGAAC,1.89
5,GTTCGATC,1.3
6,AGTCGGTG,0.863
7,AATCGTTC,0.607
8,CATCGATC,1.81
9,TTACGGGA,1.92
10,GTTCGGTC,1.15
11,TAACGAGA,1.72
12,GCACGGCA,1.79
13,ATACGGCG,2.11
14,CCCCGGCC,1.77
15,TTACGTCC,1.93
16,TCACGGCA,1.82
17,CTACGGGA,1.91
18,ATTCGCGC,0.947
19,ATACGGGC,1.93
20,CTACGGGG,1.9
21,CAACGGCT,1.92
22,ATTCGCAG,0.453
23,CTACGAGG,1.68
24,AAGCGCCG,0.713
25,TCGCGGAC,0.818

row,Sequence,relative CpG methylation activity
1,AGACGGCC,1.71
2,GAACGGCC,1.81
3,GTACGGGA,1.73
4,ACCCGGCT,1.67
5,CGCCGTAG,0.147
6,ATTCGAAC,1.69
7,TCTCGGCT,1.8
8,GTTCGGAC,1.37
9,CGACGGCC,1.46
10,CCACGGCG,1.86
11,CGCCGGTC,1.23
12,CTACGGAC,1.64
13,ATACGCCC,1.69
14,AACCGTCC,0.606
15,TGTCGCCC,0.734
16,GTGCGTCA,0.799
17,ATACGGTG,1.75
18,GTGCGCGT,0.649
19,ATTCGTTC,0.876
20,CGTCGTGT,0.248
21,CATCGGCT,1.78
22,AAACGCGG,1.24
23,ACCCGGAT,0.954
24,AGACGGCG,1.94
25,AGTCGGCA,2.11

row,Sequence,relative CpG methylation activity
1,TTACGTTG,1.29
2,ATACGAGA,1.82
3,TTGCGAAG,0.966
4,TTACGAAC,1.96
5,CTCCGCGT,0.717
6,CGACGGCG,1.93
7,GTACGGGG,1.6
8,GTACGGGT,1.85
9,AATCGGCC,1.88
10,GTTCGGGC,1.53
11,CCACGATC,1.74
12,CTACGAGC,2.12
13,CCCCGTTA,0.69
14,CTACGACG,1.81
15,GTACGAGT,1.48
16,TTACGGCG,2.25
17,TCCCGAGC,2.01
18,CCTCGAAT,1.3
19,ATCCGGCG,1.82
20,GAACGTGC,1.03
21,CCACGGCA,1.74
22,TATCGGCA,1.95
23,TGACGGCG,1.63
24,TTACGGTT,1.85
25,CTCCGAGA,1.73

row,Sequence,relative CpG methylation activity
1,GGCCGAGC,1.53
2,CAGCGGTG,0.603
3,TAACGATA,1.81
4,ATTCGGCG,1.77
5,AAACGGCC,1.76
6,CTGCGGCC,1.22
7,AAACGAGA,1.9
8,GCACGTGG,0.497
9,GGTCGATT,1.49
10,TTCCGATC,2.31
11,GGCCGTGG,0.0382
12,GAACGGCG,1.53
13,ATACGATA,2.03
14,TCACGGCG,1.89
15,GTACGGTA,1.61
16,TTCCGAGA,1.6
17,ACACGGCG,1.6
18,CTACGAAT,1.56
19,ATACGGTA,1.64
20,GAACGCGG,0.853
21,TCCCGCCG,0.883
22,TTACGGAA,1.64
23,GTACGCTC,1.53
24,GCTCGATG,1
25,CTACGACT,1.92

row,Sequence,relative CpG methylation activity
1,CTACGGAA,1.68
2,TACCGTGT,0.198
3,CTACGATA,1.97
4,TGGCGTGT,0.0208
5,ATTCGGCT,1.69
6,ACACGCTG,1.11
7,TCCCGAGG,1.3
8,TGACGGCA,1.53
9,GTACGATA,1.73
10,GGCCGGGT,0.602
11,GTACGGTC,1.87
12,CTACGATT,1.83
13,AAACGAAA,1.58
14,CACCGGCC,1.34
15,AGTCGGCT,1.79
16,CTACGGGC,1.75
17,CGGCGCTA,0.358
18,AGGCGATC,1.05
19,AAACGGCG,1.68
20,CCTCGATT,1.35
21,ATACGGTC,1.68
22,TCACGAGT,1.49
23,TTCCGAGC,1.9
24,TTACGAAT,1.76
25,GTGCGAAA,1.05

row,Sequence,relative CpG methylation activity
1,GAACGAGA,1.76
2,TTTCGGGT,2.02
3,CATCGTCC,0.944
4,TTACGGCC,1.97
5,TTCCGAGG,1.42
6,ATACGGGA,1.66
7,GTTCGGCT,1.75
8,CTACGAGA,1.96
9,TGACGGAT,0.829
10,GCACGAGC,1.79
11,ACCCGGTT,1.29
12,ATACGAAT,1.64
13,CAACGGCA,1.74
14,CTTCGGCG,1.67
15,CGACGTGC,0.674
16,ATCCGGTT,1.46
17,ATTCGAGG,1.29
18,GTACGGCG,2.05
19,ACCCGAGC,1.75
20,GGCCGACT,0.91
21,TAGCGGGG,0.665
22,CTACGGAG,1.52
23,AGTCGATC,1.7
24,TATCGAGG,1.5
25,TCACGGCT,1.83

row,Sequence,relative CpG methylation activity
1,TTCCGGTC,2.04
2,TTTCGATA,1.81
3,GTACGGCC,1.9
4,CTGCGCTG,0.95
5,TTCCGAAG,1.32
6,GTACGACT,1.46
7,TCCCGGGG,1.21
8,TTCCGGCT,1.61
9,TCACGAGG,1.7
10,CGACGGCA,1.82
11,GTACGGGC,1.63
12,GTACGAGC,1.83
13,CTTCGAGA,1.95
14,GTTCGTAC,1.18
15,TAGCGCCC,0.741
16,AGGCGTGC,0.175
17,GTCCGTAT,0.661
18,TTACGTAC,1.95
19,CGACGTAA,0.604
20,GACCGGCT,1.19
21,GTACGGTG,1.48
22,ATCCGAGT,1.37
23,TACCGCGG,0.374
24,ATACGGAG,1.21
25,AGACGGTA,1.16

row,Sequence,relative CpG methylation activity
1,CACCGTAT,0.274
2,TCACGGCC,1.74
3,ATCCGCCG,0.929
4,ACTCGGCG,1.6
5,TTACGGTG,1.52
6,CCGCGGTC,1.43
7,CTACGACC,1.82
8,CTCCGGCC,1.94
9,TTACGGGT,1.83
10,GTCCGTCT,0.827
11,CATCGCTA,0.882
12,TTTCGGCA,1.69
13,TTTCGGCG,1.79
14,CCCCGAGA,1.68
15,CTTCGGCA,1.97
16,GCTCGGGA,1.17
17,AGCCGAGC,1.24
18,CCCCGGCA,1.72
19,TCTCGGCC,1.96
20,TCACGCTT,1.36
21,ACACGGCT,1.89
22,GTTCGTGA,0.411
23,CAACGTCA,1.15
24,GTACGGCA,1.9
25,ACCCGATT,1.41

row,Sequence,relative CpG methylation activity
1,CAACGAGA,1.94
2,GCACGCTG,0.98
3,TATCGGCC,2.01
4,ACTCGGCA,1.42
5,TTACGTAT,1.19
6,CCACGGGA,1.42
7,CCACGGCC,1.7
8,ATACGATC,2.12
9,ACGCGCGA,0.411
10,CTACGGTC,1.85
11,TAGCGGTC,1.12
12,TACCGCTG,0.389
13,CTACGGGT,1.94
14,GTACGCGT,1.4
15,ATACGGAC,1.59
16,CTGCGCCA,1.17
17,TCACGAGA,1.96
18,GCTCGCCC,0.844
19,ACTCGGCT,1.95
20,ATTCGGCC,2.04
21,ATACGAGG,1.72
22,TCCCGGCG,1.87
23,TTACGGTA,2.02
24,TCACGATA,1.76
25,TTCCGAGT,1.83
